Bioassay records: PubChem BioAssay, The Scripps Research Institute Molecular Screening Center
KLK7 zymogen act: activators of human kallikrein-7 zymogen | activation, % at 7 µM | P49862 | AID 652039 | purified proKLK7, EDANS-DABCYL substrate fluorescence; 100% is mature enzyme control, 0% vehicle | hit rate 0.9% among 370,000;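 active = activation above the mean of all tested compounds plus 3 SD, computed per campaign excluding outliers beyond control limits, cut at about 13% in these data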
rCAG binder: molecules binding r(CAG) RNA repeats; hit rate 1.3% among 370,000; inhibition, % at 3 µM; r(CAG) RNA repeat, TO-PRO-1 dye displacement fluorescence;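 active = inhibition above the plate cutoff, the mean of all test compounds on that plate plus 3 SD, cut at about 35% in these data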;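 also: 0% = DMSO alone and 100% = 100 µM mitoxantrone as full dye displacement; higher means more dye released from RNA so lower well fluorescence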
ADAM10 inh: inhibits human ADAM10; AID 720582; hit rate 0.62% among 370,000; recombinant ADAM10, EDANS/DABCYL FRET peptide cleavage, 3 h; inhibition, % at 7 µM; O14672;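 active = inhibition above a per-campaign cutoff equal to the mean of compounds falling between control-based bounds plus 3 SD, cut at about 20% in these data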;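 also: 0% = DMSO wells while the 100% control is not disclosed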
Target sequence (O14672 214-748 limits assumed): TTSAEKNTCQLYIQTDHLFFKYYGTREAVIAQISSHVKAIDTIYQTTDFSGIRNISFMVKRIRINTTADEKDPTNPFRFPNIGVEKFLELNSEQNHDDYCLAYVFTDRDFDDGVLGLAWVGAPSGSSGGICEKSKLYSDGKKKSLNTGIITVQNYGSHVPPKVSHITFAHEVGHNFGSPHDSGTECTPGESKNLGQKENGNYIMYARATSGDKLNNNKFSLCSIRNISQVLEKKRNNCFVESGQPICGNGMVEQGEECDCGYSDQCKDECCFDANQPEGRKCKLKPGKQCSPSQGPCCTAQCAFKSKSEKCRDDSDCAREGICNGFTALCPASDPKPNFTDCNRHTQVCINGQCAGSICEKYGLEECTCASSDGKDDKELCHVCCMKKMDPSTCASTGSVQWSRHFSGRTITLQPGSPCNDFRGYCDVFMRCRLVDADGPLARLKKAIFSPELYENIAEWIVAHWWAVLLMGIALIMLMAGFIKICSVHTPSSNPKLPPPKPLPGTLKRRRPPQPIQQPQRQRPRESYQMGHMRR
ADAM17 inh: ADAM17 inhibition, QFRET primary screen | AID 720648 | inhibition, % at 6.95 µM | hit rate 0.83% among 370,000 | P78536 | recombinant ADAM17, EDANS/DABCYL FRET peptide cleavage;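 active = inhibition above the mean of compounds lying between control limits plus 3 SD, set per campaign, cut at about 8.5% in these data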;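 also: 0% = DMSO-only wells as the low control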
ADAM10 counter: inhibits human ADAM10 in ADAM17 exosite counter-screen | AID 743256 | shares compounds with ADAM17 inh | inhibition, % at 6.95 µM | recombinant ADAM10, EDANS/DABCYL FRET peptide cleavage, 3 h | hit rate 47% among 2,900;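 active = mean inhibition over the triplicate runs exceeds the activity threshold set in the earlier primary screen, cut at about 20% in these data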;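 also: 0% = DMSO wells and 100% = marimastat wells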
ADAM17 confirm: human ADAM17 inhibition, confirmation; shares compounds with ADAM17 inh; recombinant ADAM17, EDANS/DABCYL QFRET peptide cleavage; inhibition, % at 6.95 µM; hit rate 65% among 2,900;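 active = mean inhibition across replicates above the hit cutoff set in the primary screen, cut at about 8.5% in these data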;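 also: 0% = DMSO wells and 100% = marimastat wells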
* marks the source's active call; other numbers are inactive results; . = no result shown. Shown are actives, neighbours in structure and some others; about 7% of the full set was active somewhere.

SMILES | KLK7 zymogen act | rCAG binder | ADAM10 inh | ADAM17 inh | ADAM10 counter | ADAM17 confirm
CSCCC(c1nnnn1C1CCCC1)N1CCC(n2c(=O)[nH]c3ccccc32)CC1 (stereo not given) | 0 | 1 | 4 | 9.2* | 16 | 11*
COc1ccc(-n2nnnc2C(c2cc3ccccc3o2)N2CCC(n3c(=O)[nH]c4ccccc43)CC2)cc1 (stereo not given) | 1 | 12 | 18 | 9.6* | 28* | 13*
CSCCC(c1nnnn1C1CCCCC1)N1CCC(n2c(=O)[nH]c3ccccc32)CC1 (stereo not given) | 1 | 3 | 9 | 6 | . | .
O=c1[nH]c2ccccc2n1C1CCN(C(c2ccccc2OC(F)(F)F)c2nnnn2Cc2ccccc2)CC1 (stereo not given) | 0 | 9 | 13 | 12* | 42* | 20*
Fc1cccc(-c2ccc3c(c2)CN(c2cccc(Cl)c2)Cc2cnnn2-3)c1 | 0 | 8 | 3 | -3 | . | .
COc1ccc(C(c2nnnn2-c2ccc(OC)cc2)N2CCC(n3c(=O)[nH]c4ccccc43)CC2)cc1 (stereo not given) | 0 | 8 | 15 | 5 | . | .
COc1ccc(C(c2nnnn2Cc2ccccc2)N2CCC(n3c(=O)[nH]c4ccccc43)CC2)cc1 (stereo not given) | 0 | 7 | 0 | -1 | . | .
